Here are results for 20 compounds from PubChem BioAssay.

Assay [1] can be described thus: antimalarial activity against Dd2 strain (AID 2302;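 active = growth inhibition above 50% at the single 2 µM test dose, taken to imply half-maximal potency below 2 µM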;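 also: 0% = DMSO untreated growth and 100% = chloroquine plus artemisinin killed control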). The settings on record: P. falciparum Dd2 in RBCs, LDH growth readout, 72 h; at 2 µM; hits give high values.
Assay [2] can be described thus: HepG2 cytotoxicity, primary screen, cytotoxicity control for P. falciparum antimalarial project, cell-based, ATP luminescence (AID 2303;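 active = inhibition above 50%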;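 also: 0% = DMSO wells and 100% = digitonin-killed cells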). Particulars: HepG2 viability, 24-48 h, at 10 µM, hits give high values.
Assay [3] concerns the target L-lactate dehydrogenase (Plasmodium falciparum (isolate CDC / Honduras)) (UniProt Q27743). The assay can be described thus: PfLDH activity inhibition – cell lysate, 3D7 strain, counter-screen for P. falciparum growth inhibition project (AID 2304).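 Also: 0% = vehicle and 100% = reference inhibitor.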 Particulars: P. falciparum 3D7 crude extract, LDH APAD/NBT absorbance; at 2 µM; hits give high values.
Assay [4] in a line: inhibition of 3D7 malaria parasite growth – strain 3D7 (AID 2306).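 Also: 0% = DMSO wells and 100% = chloroquine plus artemisinin control wells.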 The settings on record: P. falciparum 3D7 erythrocytic growth, LDH absorbance, 72 h; at 2 µM; hits give high values.
In assay [5] the target is Calcium-dependent protein kinase 1 (Plasmodium falciparum (isolate 3D7)) (UniProt P62344). The assay can be described thus: PfCDPK1 kinase inhibitors, biochemical, TCAMS library (AID 1159585; cut-off not given, nearly all actives have IC50 up to about 0.98 µM;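 also: inhibitors leave more ATP so luminescence rises with inhibition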). The settings on record: recombinant PfCDPK1, Kinase-Glo ATP depletion luminescence.
For assay [6], the target named is Plasmodium falciparum protein kinase 6 (PK6, PF3D7_1337100) (UniProt Q8IDW1). The assay is described as follows: PfPK6 kinase inhibitors, biochemical, TCAMS library (AID 1159586). Particulars: recombinant PfPK6, Kinase-Glo ATP depletion luminescence. A general note: In Kinase-Glo more light means more ATP remaining.
Assay [7] addresses Protein kinase 7 (PK7), Plasmodium falciparum 3D7 (PF3D7_0213400) (UniProt Q7YTF7). The assay can be described thus: inhibition of Plasmodium PK7 catalytic activity – biochemical, TCAMS antimalarial set, Kinase-Glo luminescence (AID 1159587). The settings on record: recombinant PfPK7, Kinase-Glo ATP depletion luminescence.
Assay [8] addresses Calcium-dependent protein kinase 4 (Plasmodium falciparum (isolate 3D7)) (UniProt Q8IBS5). The assay is described as follows: PfCDPK4 kinase inhibitors, biochemical, TCAMS library (AID 1159588; cut-off not given, nearly all actives have IC50 up to about 0.91 µM). Particulars: recombinant PfCDPK4, Kinase-Glo ATP depletion luminescence.

Molecules are shown by their SMILES. Values without a mark were called inactive. For some of these results: Measured potencies and affinities stand elsewhere. The source made the active and inactive calls. Unless noted, no rule for the calls is given here.

In general, inhibition refers to the drop in the measured response relative to a control, in per cent.

Sequence of Calcium-dependent protein kinase 4 (Plasmodium falciparum (isolate 3D7)) (Q8IBS5 whole entry, looked up): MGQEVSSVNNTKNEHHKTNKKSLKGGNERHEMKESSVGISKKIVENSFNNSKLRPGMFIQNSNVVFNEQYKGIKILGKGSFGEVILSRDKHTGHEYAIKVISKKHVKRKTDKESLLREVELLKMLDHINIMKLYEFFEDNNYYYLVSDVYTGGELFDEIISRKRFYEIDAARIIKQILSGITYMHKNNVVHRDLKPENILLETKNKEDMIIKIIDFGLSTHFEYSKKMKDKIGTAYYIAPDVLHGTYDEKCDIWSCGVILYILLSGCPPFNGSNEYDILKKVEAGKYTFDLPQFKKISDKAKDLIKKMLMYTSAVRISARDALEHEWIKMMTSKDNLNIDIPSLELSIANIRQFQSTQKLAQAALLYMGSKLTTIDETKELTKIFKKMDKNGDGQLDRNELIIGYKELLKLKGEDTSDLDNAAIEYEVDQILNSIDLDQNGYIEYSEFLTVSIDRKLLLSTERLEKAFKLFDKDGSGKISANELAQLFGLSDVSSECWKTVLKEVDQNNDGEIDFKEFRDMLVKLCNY
Sequence of L-lactate dehydrogenase (Plasmodium falciparum (isolate CDC / Honduras)) (Q27743 whole entry, looked up): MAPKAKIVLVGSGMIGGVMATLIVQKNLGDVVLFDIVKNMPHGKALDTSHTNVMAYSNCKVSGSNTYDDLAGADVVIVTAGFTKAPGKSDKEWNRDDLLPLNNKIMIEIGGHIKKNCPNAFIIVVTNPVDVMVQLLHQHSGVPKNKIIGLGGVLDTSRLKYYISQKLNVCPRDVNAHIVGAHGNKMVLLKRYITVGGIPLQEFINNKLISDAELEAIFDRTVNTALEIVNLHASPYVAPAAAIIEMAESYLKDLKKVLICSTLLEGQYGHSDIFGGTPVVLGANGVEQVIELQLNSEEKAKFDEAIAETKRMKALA
Sequence of Protein kinase 7 (PK7), Plasmodium falciparum 3D7 (PF3D7_0213400) (Q7YTF7 1-343): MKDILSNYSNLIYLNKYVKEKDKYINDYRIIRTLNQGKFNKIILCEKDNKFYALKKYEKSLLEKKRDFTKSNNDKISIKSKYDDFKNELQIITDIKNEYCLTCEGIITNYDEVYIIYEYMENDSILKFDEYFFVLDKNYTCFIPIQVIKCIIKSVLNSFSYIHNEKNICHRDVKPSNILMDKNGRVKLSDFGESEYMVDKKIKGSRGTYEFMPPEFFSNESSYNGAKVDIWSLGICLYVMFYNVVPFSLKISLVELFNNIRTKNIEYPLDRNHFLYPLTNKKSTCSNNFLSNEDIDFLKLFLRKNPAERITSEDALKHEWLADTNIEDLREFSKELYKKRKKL
Sequence of Calcium-dependent protein kinase 1 (Plasmodium falciparum (isolate 3D7)) (P62344 whole entry, looked up): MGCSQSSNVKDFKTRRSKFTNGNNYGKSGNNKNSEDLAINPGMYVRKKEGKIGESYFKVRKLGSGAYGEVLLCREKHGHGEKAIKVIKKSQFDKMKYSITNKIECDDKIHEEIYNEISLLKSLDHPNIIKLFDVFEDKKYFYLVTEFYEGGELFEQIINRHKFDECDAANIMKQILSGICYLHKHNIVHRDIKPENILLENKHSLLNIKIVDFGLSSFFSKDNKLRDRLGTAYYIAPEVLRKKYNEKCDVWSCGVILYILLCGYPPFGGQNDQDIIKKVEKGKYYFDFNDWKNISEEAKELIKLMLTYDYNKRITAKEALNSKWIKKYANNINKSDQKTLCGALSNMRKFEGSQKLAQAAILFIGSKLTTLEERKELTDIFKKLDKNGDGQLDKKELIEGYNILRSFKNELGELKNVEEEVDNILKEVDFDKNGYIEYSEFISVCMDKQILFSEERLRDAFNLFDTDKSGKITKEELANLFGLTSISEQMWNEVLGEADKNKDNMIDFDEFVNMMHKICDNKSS
Sequence of Plasmodium falciparum protein kinase 6 (PK6, PF3D7_1337100) (Q8IDW1 1-305): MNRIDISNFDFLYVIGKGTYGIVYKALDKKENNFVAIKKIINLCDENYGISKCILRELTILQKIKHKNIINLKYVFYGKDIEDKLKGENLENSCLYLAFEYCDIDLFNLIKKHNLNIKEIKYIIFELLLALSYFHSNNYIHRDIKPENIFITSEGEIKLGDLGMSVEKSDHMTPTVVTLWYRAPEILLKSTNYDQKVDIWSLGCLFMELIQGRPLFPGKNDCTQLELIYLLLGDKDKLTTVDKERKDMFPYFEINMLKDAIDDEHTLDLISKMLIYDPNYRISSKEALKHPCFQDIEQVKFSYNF

As to `CC(=O)Nc1ccc(OCCCCN(Cc2ccccc2C(F)(F)F)c2ccc(C#N)c(C(F)(F)F)c2)cc1`, the values for the growth inhibition in assay [1] and in assay [4] were 47% and 80% (active), respectively. For the same compound, the inhibition in assay [2] was -3%; in assay [3] it was 1%. The result in assay [5], in assay [6], in assay [7] and in assay [8] was inactive.

`c1cn(-c2ccc(CNc3nccc(Nc4ccc(OCCN5CCOCC5)cc4)n3)cc2)cn1`: the figures for the growth inhibition in assay [1] and in assay [4] were 3% and 100% (active), respectively. Further, the inhibition in assay [2] was 2%; in assay [3] it was -2%. In addition, the result in assay [5], in assay [6], in assay [7] and in assay [8] was inactive.

As for `CC(C)(C)OC(=O)C1CCCN(Cc2ccc(-c3cccc(-c4nc5ccccc5[nH]4)c3)cc2)C1` (stereo not given), the results for the growth inhibition in assay [1] and in assay [4] were 27% and 93% (active), respectively. Further, the results for the inhibition in assay [2] and in assay [3] were 37% and 4%, respectively. Further, the result in assay [5], in assay [6], in assay [7] and in assay [8] was inactive.

As to `CCCc1cc(NC2CCN(C)CC2)nc(Nc2ccc(C)cc2)n1`, the results for the growth inhibition in assay [1] and in assay [4] were 20% and 101% (active), respectively. In addition, the inhibition in assay [2] is 25%; in assay [3], -1%. The result in assay [5], in assay [6], in assay [7] and in assay [8] was inactive.

In the case of `Cc1cccc2[nH]c(-c3ccc(-c4ccc(CNCc5ccc(CN)cc5)cc4)s3)nc12`, the growth inhibition in assay [1] is 85% (active); in assay [4], 101% (active). In addition, the inhibition in assay [2] was 4%; in assay [3] it was -8%. The outcome in assay [5], in assay [6], in assay [7] and in assay [8] was inactive.

Turning to `Oc1ccc2nc(N3CCNCC3)nc(NCCCc3ccccc3)c2c1`, the values for the growth inhibition in assay [1] and in assay [4] were 0% and 102% (active), respectively. Besides, the inhibition was 14% in assay [2] and -4% in assay [3]. For the same compound, the outcome in assay [5], in assay [6], in assay [7] and in assay [8] was inactive.

As for `Cc1cc(=O)[nH]c2cc(Nc3ccnc(Nc4cccc(C(N)=O)c4)n3)ccc12`, the growth inhibition is 98% (active) in assay [1] and 99% (active) in assay [4]. Besides, the inhibition in assay [2] is 27%; in assay [3], -4%. The result in assay [5], in assay [6], in assay [7] and in assay [8] was inactive.

Take `O=[N+]([O-])c1cccc(CNCC2CCN(Cc3ccc(Cl)c(Cl)c3)CC2)c1`: the growth inhibition was 41% in assay [1] and 101% (active) in assay [4]. Besides, the results for the inhibition in assay [2] and in assay [3] were 9% and 4%, respectively. Also, the result in assay [5], in assay [6], in assay [7] and in assay [8] was inactive.

In the case of `CCCCN(CCCC)CCC(O)C(=Cc1ccc(Cl)cc1Cl)c1ccc(C(F)(F)F)cc1N` (stereo not given), the growth inhibition in assay [1] was 99% (active); in assay [4] it was 100% (active). Further, the figures for the inhibition in assay [2] and in assay [3] were -9% and 1%, respectively. Moreover, the outcome in assay [5], in assay [6], in assay [7] and in assay [8] was inactive.

`COc1cccc(CNC(=O)c2ccnc(-c3cccc(CN(C)C4CCN(C)CC4)c3)c2)c1`: the growth inhibition was 46% in assay [1] and 100% (active) in assay [4]. Further, the inhibition in assay [2] is 19%; in assay [3] it was -1%. Moreover, the result in assay [5], in assay [6], in assay [7] and in assay [8] was inactive.

Regarding `COc1ccc2ncc(OC)c(CCN3CC[C@@H](NCc4ccc5c(n4)NC(=O)CS5)[C@H](O)C3)c2n1`, the growth inhibition in assay [1] is 99% (active); in assay [4], 94% (active). Moreover, the values for the inhibition in assay [2] and in assay [3] were 21% and 4%, respectively. The result in assay [5], in assay [6], in assay [7] and in assay [8] was inactive.

Regarding `COc1cc2ncnc(Nc3ccc(OCc4ccccc4Br)c(Cl)c3)c2cc1OC`, the figures for the growth inhibition in assay [1] and in assay [4] were 6% and 96% (active), respectively. The inhibition in assay [2] was 25%; in assay [3] it was -4%. Moreover, the outcome in assay [5], in assay [6], in assay [7] and in assay [8] was inactive.

As for `NC1=NC2(CCCCC2)N(OCCCOc2cccc3ccccc23)C(N)=N1`, the results for the growth inhibition in assay [1] and in assay [4] were 96% (active) and 95% (active), respectively. Also, the inhibition was 67% (active) in assay [2] and -2% in assay [3]. The result in assay [5], in assay [6], in assay [7] and in assay [8] was inactive.

In the case of `CC(C)[C@@H](C(=O)NCc1cccc(C(F)(F)F)c1)N1C(=O)CCC1C(=O)Nc1ccc([N+](=O)[O-])cc1` (stereo not given in full), the growth inhibition is 2% in assay [1] and 94% (active) in assay [4]. Besides, the inhibition is -5% in assay [2] and -2% in assay [3]. Further, the result in assay [5], in assay [6], in assay [7] and in assay [8] was inactive.

As to `Cc1c[nH]c2cc(/C=C/C(=O)NC3CCC(CCN4CCc5ccc(C#N)cc5CC4)CC3)ccc12` (stereo not given), the growth inhibition in assay [1] was 59% (active); in assay [4] it was 95% (active). Moreover, the inhibition is -1% in assay [2] and -2% in assay [3]. Further, the outcome in assay [5], in assay [6], in assay [7] and in assay [8] was inactive.

On to `CN(CCN1CCCC1)c1nc2ccc(-n3cnc4cc(-c5ccc(Cl)cc5)sc4c3=O)cc2[nH]1`, for which the growth inhibition in assay [1] was 15%; in assay [4] it was 93% (active). For the same compound, the inhibition in assay [2] was 76% (active); in assay [3] it was 3%. Further, the outcome in assay [5], in assay [6], in assay [7] and in assay [8] was inactive.

Regarding `CCOc1cc(C(=O)N[C@@H](Cc2ccccc2)[C@H](O)CNCc2cc(OC)cc(OC)c2)cc(N2CCCC2=O)c1`, the growth inhibition in assay [1] is 63% (active); in assay [4], 94% (active). The results for the inhibition in assay [2] and in assay [3] were 0% and 4%, respectively. For the same compound, the outcome in assay [5], in assay [6], in assay [7] and in assay [8] was inactive.

Regarding `COC(=O)[C@@H](NC(=O)[C@H](CC(C)C)Nc1ccc(C#N)c2ccccc12)c1ccc(O)cc1`, the growth inhibition in assay [1] was 87% (active); in assay [4], 98% (active). Further, the inhibition is 4% in assay [2] and 0% in assay [3]. In addition, the outcome in assay [5], in assay [6], in assay [7] and in assay [8] was inactive.

As for `O=C(Cc1cnc[nH]1)Nc1cccc(-c2ccc(-c3nc4ccc(C(F)(F)F)cc4[nH]3)s2)c1`, the growth inhibition is 99% (active) in assay [1] and 101% (active) in assay [4]. Also, the inhibition was 5% in assay [2] and 3% in assay [3]. Also, the result in assay [5], in assay [6], in assay [7] and in assay [8] was inactive.

In the case of `CCCN(C(=O)c1ccccc1C)c1nnc(-c2cccc(C)c2)s1`, the growth inhibition in assay [1] was 67% (active); in assay [4] it was 91% (active). Besides, the inhibition in assay [2] was 8%; in assay [3], -4%. Moreover, the outcome in assay [5], in assay [6], in assay [7] and in assay [8] was inactive.
